# Measurements from PubChem BioAssay (Tox21).
# A number with no mark means an inactive call. Inconclusive results are not listed. Where a call stands in place of a potency, no number is given. The source made the active and inactive calls. Unless noted, the call rests on the fitted dose curve; in most records, active means well fitted curve in the direction sought with a large enough effect in the repeat runs; inconclusive means weak or mixed curves; inactive means no such curve, though single readings can be large; an effect the other way counts as inactive or inconclusive.
# Experiments:
# [1] = A CellTox Green Cytotoxicity Assay to monitor cytotoxicity in HepG2 cells - 32 hour (AID 1224883); further: nearly all actives have a fitted effect of over 50% in size
# Summary of the method: (§1)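 First, HepG2 cells (600/well) mixed with reagent were plated; second, after 5 h at 37 C they received compounds via pintool; third, fluorescence was measured at 0 h through 40 h at 8 h intervals.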
# [2] = A CellTox Green Cytotoxicity Assay to monitor cytotoxicity in HEK293 cells - 8 hour (AID 1224884); further: nearly all actives have a fitted effect of over 35% in size
# Summary of the method: (§2)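 Dead-cell fluorescence measured kinetically: asymmetric cyanine dye, HEK293, 600 cells/well, 5 h settle, 23 nL cpd/DMSO, 37 C, reads 0–40 h every 8 h.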
# [3] = qHTS RealTime-Glo MT Cell Viability Assay in HepG2 cells - 16 hour (AID 1224885); further: nearly all actives have a fitted effect of over 50% in size
# Summary of the method: (§3)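 Viability was tracked continuously by NanoLuc luminescence from prosubstrate reduced by living HepG2 cells, at successive time points over 40 h of compound exposure. Cells with reagent were preincubated 5 h at 37 °C before compound addition.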
# [4] = qHTS RealTime-Glo MT Cell Viability Assay in HEK293 cells - 24 hour (AID 1224886); further: nearly all actives have a fitted effect of over 50% in size; further: potency means the concentration at half of the fitted maximal effect
# Summary of the method: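 Viability tracked continuously by luminescence as live cells reduce a prosubstrate for NanoLuc; HEK293 cells preincubated 5 h, compound-treated at 37 C, and read at 0, 8, 16, 24, 32 and 40 h.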
# [5] = qHTS RealTime-Glo MT Cell Viability Assay in HEK293 cells - 8 hour (AID 1224887); further: nearly all actives have a fitted effect of over 50% in size; further: potency means the concentration at half of the fitted maximal effect
# Summary of the method: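 600 HEK293 cells per well, dispensed already mixed with RealTime-Glo MT reagents. Compound dosing came 5 h later. The same wells were read for luminescence at 0, 8, 16, 24, 32 and 40 h of exposure at 37 C.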
# [6] = A CellTox Green Cytotoxicity Assay to monitor cytotoxicity in HEK293 cells - 16 hour (AID 1224888); further: nearly all actives have a fitted effect of over 35% in size
# Summary of the method: as §2
# [7] = qHTS RealTime-Glo MT Cell Viability Assay in HepG2 cells - 0 hour (AID 1224889); further: nearly all actives have a fitted effect of over 50% in size
# Summary of the method: as §3
# [8] = A CellTox Green Cytotoxicity Assay to monitor cytotoxicity in HepG2 cells - 8 hour (AID 1224890); further: nearly all actives have a fitted effect of over 45% in size
# Summary of the method: as §1
# [9] = qHTS assay to identify small molecule antagonists of the androgen receptor (AR) signaling pathway using the MDA cell line in the presence of 0.5 nM R1881 - cell viability counter screen (AID 1259242); further: nearly all actives have a fitted effect of over 45% in size
# Summary of the method: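 qHTS format. MDA-kb2 (MMTV-luc, AR/GR responsive) + cpd + 0.5 nM R1881 final, 16 hr 37C/0% CO2 → CellTiter-Fluor 30 min → fluorescence intensity.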
# [10] = target: Estrogen receptor (Homo sapiens) (UniProt P03372); test: qHTS assay to identify small molecule antagonists of the estrogen receptor alpha (ER-alpha) signaling pathway using the BG1 cell line in the presence of 0.1 nM 17-beta-estradiol (AID 1259244); further: nearly all actives have a fitted effect of over 50% in size
# Estrogen receptor (Homo sapiens), sequence (P03372 whole entry, looked up): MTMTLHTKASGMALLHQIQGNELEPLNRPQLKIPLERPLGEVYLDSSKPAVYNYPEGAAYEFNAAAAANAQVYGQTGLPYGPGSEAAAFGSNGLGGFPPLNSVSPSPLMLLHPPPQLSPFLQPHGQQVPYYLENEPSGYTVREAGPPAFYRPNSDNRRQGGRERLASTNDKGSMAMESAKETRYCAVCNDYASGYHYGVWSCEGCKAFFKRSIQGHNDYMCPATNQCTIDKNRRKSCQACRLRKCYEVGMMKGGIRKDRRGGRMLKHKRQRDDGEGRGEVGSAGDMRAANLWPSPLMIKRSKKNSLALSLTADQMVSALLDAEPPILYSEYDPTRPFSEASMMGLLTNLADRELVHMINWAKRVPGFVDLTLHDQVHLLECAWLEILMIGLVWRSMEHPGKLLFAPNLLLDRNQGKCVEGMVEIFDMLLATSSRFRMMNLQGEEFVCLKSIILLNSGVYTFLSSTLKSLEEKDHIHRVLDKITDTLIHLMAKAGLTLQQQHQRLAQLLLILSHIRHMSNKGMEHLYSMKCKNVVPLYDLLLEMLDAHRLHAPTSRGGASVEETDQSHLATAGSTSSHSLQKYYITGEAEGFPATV
# Summary of the method: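 Reporter is a stably transfected luciferase under four estrogen responsive elements in VM7Luc4E2 cells expressing native full-length ER-alpha; inhibition of 0.1 nM (final) 17beta-estradiol-driven signal over 22 h is read by luminescence.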
# [11] = qHTS assay to identify small molecule HDAC inhibitors (AID 1259364);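 further: wild-type HCT-116 cells with endogenous class I/II HDAC activity; top concentration of the series differs between compounds; nearly all actives have a fitted effect of over 45% in size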
# Summary of the method: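 Quantitative high-throughput format: overnight-seeded HCT-116 cells got compounds for 2 hr at 37C; HDAC-Glo I/II reagent added, 30 min RT, luminescence measured.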
# [12] = qHTS assay to identify small molecule HDAC inhibitors - cell viability counter screen (AID 1259365)
# Summary of the method: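 Luminescence from CellTiter-Glo, developed 30min at room temperature, reports viability of wild-type HCT-116 cells treated 2hr with compounds at 37 C and 5% CO2 after overnight plating.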
# [13] = qHTS assay to identify small molecule agonists of the sonic hedgehog signaling (Shh) pathway - cell viability counter screen (AID 1259366); further: nearly all actives have a fitted effect of over 50% in size
# Summary of the method: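 Cytotoxicity counter screen run in the same wells as the Shh reporter assay. NIH/3T3 cells carrying a Gli1 response element–driven luciferase were treated with DMSO-dissolved compounds for 24hr, and live-cell protease activity was measured with CellTiter-Fluor.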
# [14] = qHTS assay to identify small molecule antagonists of the sonic hedgehog signaling (Shh) pathway - cell viability counter screen (AID 1259367); further: nearly all actives have a fitted effect of over 55% in size
# Summary of the method: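 Conditioned medium drove Shh signaling in 3T3 Gli1-Luc cells exposed to compounds at 37C and 5% CO2. Viability was determined from CellTiter-Fluor fluorescence, with reagent incubated 1 hr after 23 hr of treatment.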
# [15] = qHTS assay to identify small molecule antagonists of the sonic hedgehog signaling (Shh) pathway (AID 1259369; calls by dose curve; further: nearly all actives have a fitted effect of over 45% in size)
# Summary of the method: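 Stable Gli1-Luc reporter NIH/3T3 clone; quantitative HTS in stimulated mode with conditioned medium. Luminescence measured after 24hr compound treatment at 37 C.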
# [16] = qHTS assay to identify small molecule antagonists of the estrogen receptor alpha (ER-alpha) signaling pathway using the BG1 cell line in the presence of 0.1 nM 17-beta-estradiol - cell viability counter screen (AID 1259241); further: nearly all actives have a fitted effect of over 40% in size
# Summary of the method: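 VM7Luc4E2, 4,000 cells/well, phenol red-free medium + 10% charcoal-stripped FBS; 24 hr plating; cpd + 0.1 nM E2 final, 22 hr 37C/5% CO2; CellTiter-Fluor 30 min, fluorescence.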
# [17] = target: Androgen receptor (Homo sapiens) (UniProt P10275); test: qHTS assay to identify small molecule antagonists of the androgen receptor (AR) signaling pathway using the MDA cell line in the presence of 0.5 nM R1881 (AID 1259243); further: nearly all actives have a fitted effect of over 50% in size
# Androgen receptor (Homo sapiens), sequence (P10275 whole entry, looked up): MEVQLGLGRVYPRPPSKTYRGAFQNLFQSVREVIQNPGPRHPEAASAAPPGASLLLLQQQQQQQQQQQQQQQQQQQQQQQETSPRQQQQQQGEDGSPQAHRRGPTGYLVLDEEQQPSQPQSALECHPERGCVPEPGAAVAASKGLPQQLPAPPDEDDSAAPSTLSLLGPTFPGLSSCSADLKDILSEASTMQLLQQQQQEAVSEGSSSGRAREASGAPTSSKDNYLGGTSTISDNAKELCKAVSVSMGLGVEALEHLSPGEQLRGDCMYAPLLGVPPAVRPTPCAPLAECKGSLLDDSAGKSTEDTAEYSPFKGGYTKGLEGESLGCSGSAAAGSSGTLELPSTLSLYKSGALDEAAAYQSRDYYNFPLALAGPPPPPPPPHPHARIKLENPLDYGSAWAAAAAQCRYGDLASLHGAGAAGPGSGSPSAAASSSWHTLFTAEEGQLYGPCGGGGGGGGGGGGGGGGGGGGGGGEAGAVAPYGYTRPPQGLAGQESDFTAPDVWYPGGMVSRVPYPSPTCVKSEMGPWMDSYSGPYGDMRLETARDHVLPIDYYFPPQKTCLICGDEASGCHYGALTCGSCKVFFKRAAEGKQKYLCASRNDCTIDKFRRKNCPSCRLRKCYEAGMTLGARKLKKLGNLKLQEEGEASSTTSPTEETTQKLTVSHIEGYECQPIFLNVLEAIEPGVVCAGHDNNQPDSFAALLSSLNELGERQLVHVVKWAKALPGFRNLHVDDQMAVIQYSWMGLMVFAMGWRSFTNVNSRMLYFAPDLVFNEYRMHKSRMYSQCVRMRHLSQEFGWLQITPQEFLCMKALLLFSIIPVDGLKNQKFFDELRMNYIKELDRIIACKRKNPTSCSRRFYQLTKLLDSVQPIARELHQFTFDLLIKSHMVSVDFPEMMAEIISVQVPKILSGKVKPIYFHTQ
# Summary of the method: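 Antagonist mode quantitative HTS in MDA-kb2 MMTV-luciferase cells, agonist R1881 at 0.5 nM final, 16 hr exposure at 37C and 0% CO2, luminescent detection.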
# [18] = qHTS assay to identify small molecule agonists of the sonic hedgehog signaling (Shh) pathway (AID 1259368; calls by dose curve;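 further: NIH/3T3-derived 3T3Gli1-Luc cells carrying a stable Gli1-driven firefly luciferase reporter; series mostly up to about 92 µM; nearly all actives have a fitted effect of over 15% in size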)
# Summary of the method: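 Quantitative high-throughput format using a Gli1-driven firefly luciferase reporter line derived from NIH/3T3 cells. After a 24 hr compound treatment at 37 C and 5% CO2, luminescence reported Gli1 response element activity.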
# [19] = target: Estrogen receptor beta (Homo sapiens) (UniProt Q92731); test: qHTS assay to identify small molecule agonists of the estrogen receptor beta (ER-beta) signaling pathway (AID 1259377; active means well fitted activation curve with a large enough effect in the signal ratio in the repeat runs, not every such curve was filed as active; the % refers to the signal ratio)
# Estrogen receptor beta (Homo sapiens), sequence (Q92731 whole entry, looked up): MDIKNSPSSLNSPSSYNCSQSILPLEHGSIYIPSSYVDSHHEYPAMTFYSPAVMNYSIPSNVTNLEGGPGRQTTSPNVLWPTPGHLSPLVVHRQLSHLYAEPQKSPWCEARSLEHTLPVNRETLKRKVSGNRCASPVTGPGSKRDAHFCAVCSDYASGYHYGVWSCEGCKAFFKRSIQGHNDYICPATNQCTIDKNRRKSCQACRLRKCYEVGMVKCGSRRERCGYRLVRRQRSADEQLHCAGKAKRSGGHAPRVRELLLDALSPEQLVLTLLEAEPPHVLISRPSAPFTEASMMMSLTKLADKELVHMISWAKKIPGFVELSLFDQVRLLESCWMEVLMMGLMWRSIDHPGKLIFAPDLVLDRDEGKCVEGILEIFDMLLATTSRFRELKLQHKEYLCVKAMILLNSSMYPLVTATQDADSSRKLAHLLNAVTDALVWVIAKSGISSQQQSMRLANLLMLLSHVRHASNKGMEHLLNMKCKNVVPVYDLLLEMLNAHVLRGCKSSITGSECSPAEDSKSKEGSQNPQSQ
# Summary of the method: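 HEK293T ER-beta-UAS-bla; 2% charcoal-stripped FBS; cells pre-incubated 6 hr, compound 16 hr, 37C/5% CO2; LiveBLAzer B/G FRET substrate 2 h RT; fluorescence intensity read.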
# [20] = qHTS assay to identify small molecule phospholipidosis (PLD) inducers (AID 1259344; active means well fitted curve in the direction sought with a large enough effect; an effect the other way counts as inactive or inconclusive)
# Summary of the method: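 After 4 h attachment on collagen I, HepG2 cells were dosed with compound alongside LipidTOX Red, kept 24 h at 37 C, fixed, and imaged for lamellar phospholipid pits.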
SMILES,Potency [1],Potency [2],outcome [3],Potency [4],Potency [5],outcome [6],Potency [7],outcome [8],outcome [9],Potency [10],Potency [11],outcome [12],Potency [13],Potency [14],Potency [15],Potency [16],Potency [17],outcome [18],Potency [19],outcome [20]
CC(C)C(=O)OCCc1ccccc1,inactive,inactive,inactive,inactive,inactive,inactive,inactive,inactive,inactive,inactive,inactive,inactive,inactive,inactive,inactive,–,–,–,–,–
CNC(=O)[C@H]1O[C@@H](n2cnc3c(NCc4cc(Cl)ccc4OCc4cc(C)no4)ncnc32)[C@H](O)[C@@H]1N,inactive,inactive,inactive,inactive,inactive,–,inactive,inactive,inactive,inactive,inactive,inactive,inactive,inactive,inactive,inactive,inactive,inactive,inactive,–
CC(CC=O)CCCC(C)(C)O (configuration not stated),inactive,inactive,inactive,inactive,inactive,–,inactive,inactive,inactive,inactive,inactive,inactive,inactive,inactive,–,inactive,inactive,inactive,–,inactive
C=CC(OCC)OCC,inactive,inactive,inactive,inactive,inactive,inactive,inactive,inactive,–,–,inactive,inactive,inactive,–,–,–,–,inactive,inactive,–
O=C(OCC(O)CO)c1ccccc1Nc1ccnc2c(C(F)(F)F)cccc12 (configuration not stated),inactive,inactive,inactive,4.77 µM (active),3.79 µM (active),–,inactive,inactive,inactive,inactive,inactive,inactive,inactive,–,–,inactive,inactive,inactive,–,–
COCCOCCOCCOCCOCCO,inactive,inactive,inactive,inactive,inactive,inactive,inactive,inactive,–,–,inactive,inactive,inactive,inactive,inactive,inactive,–,–,inactive,–
CC(C)OC(=O)CCCCC(=O)OC(C)C,inactive,inactive,inactive,inactive,inactive,–,inactive,inactive,–,inactive,inactive,inactive,inactive,–,inactive,–,–,inactive,inactive,–
NS(=O)(=O)c1ccc(NC(=O)CCC(=O)O)cc1,inactive,inactive,inactive,inactive,–,inactive,inactive,inactive,inactive,inactive,inactive,inactive,inactive,inactive,inactive,inactive,–,inactive,inactive,inactive
OCCC(F)(F)C(F)(F)C(F)(F)C(F)(F)C(F)(F)C(F)(F)C(F)(F)C(F)(F)F,inactive,inactive,inactive,inactive,–,inactive,inactive,inactive,inactive,–,inactive,inactive,inactive,–,inactive,inactive,inactive,inactive,inactive,–
CCCCCOC(=O)CCC,inactive,inactive,inactive,inactive,inactive,–,inactive,inactive,inactive,–,inactive,inactive,inactive,inactive,–,–,–,inactive,inactive,–
CCCCCCOC(=O)CC,inactive,inactive,inactive,inactive,–,inactive,inactive,inactive,inactive,inactive,inactive,inactive,inactive,inactive,inactive,inactive,–,–,inactive,–
COc1cc(N)ccc1C,inactive,inactive,inactive,inactive,inactive,–,inactive,inactive,inactive,–,inactive,inactive,inactive,–,inactive,inactive,–,inactive,inactive,–
CCCC(=O)C(C)=O,inactive,inactive,inactive,inactive,inactive,–,inactive,inactive,inactive,inactive,inactive,inactive,inactive,inactive,–,inactive,–,–,inactive,–
CC(C)NCC(O)COc1cccc2[nH]ccc12 (configuration not stated),inactive,inactive,inactive,inactive,inactive,–,inactive,inactive,–,–,inactive,inactive,inactive,inactive,inactive,inactive,inactive,inactive,inactive,–
